Experimental findings from PubChem BioAssay are described below.

Active and inactive are the calls of the source.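 How the source made its calls, unless noted: active means visually confirmed hit in the image check and inhibition above 20%; inconclusive means visually confirmed hit but inhibition not above 20%; inactive means no visual hit in the image check.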

A short description of test [1]: inhibitors of TNFa-induced NFkB p65 translocation, primary screen, imaging, HUVEC, MLSMR starter and 10KST1 sets (AID 438;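 active means inhibition above 20% together with a positive visual image hit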;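 further: compound added about 3h40 before a 20 min TNFalpha stimulation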;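 on inhibition: signal is the nuclear over cytoplasmic p65 intensity ratio per well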). To be noted: HUVEC TNFa-induced p65 nuclear translocation; cell count: measured here: nuclei count (cytotoxicity indicator), at 2.08 µM; inhibition: at 2 µM, stronger effect = higher value, 0% TNFa-plus-vehicle, 100% no-TNFa wells.
A short description of test [2]: reduction of polyQ htt aggregates in cells – imaging, exon1htt(103Q)mCFP cells, high-content imaging, primary screen (AID 483;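 active means visual image review flags a hit and inhibition of aggregation exceeds 20%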;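 further: compound exposure lasted 3 days before fixation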;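 on nuclei count: percent of the per-plate median nuclei count of sample wells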). The note with it: exon1htt(103Q)mCFP cell line, aggregate imaging, at 2 µM; inhibition of aggregation: stronger effect = higher value; nuclei count: measured here: cell count, toxicity.
A short description of test [3]: endothelial E-selectin expression blockers – imaging, HUVEC, immunofluorescence, MLSMR starter and 10KST1 sets, primary screen (AID 487).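 On inhibition: signal is fraction of cell area covered by stained E-selectin grains.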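 On nuclei count: 100% = median nuclei count of all wells on the same plate.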 To be noted: HUVEC TNFalpha-induced E-selectin immunofluorescence imaging, at 2 µM; inhibition: stronger effect = higher value; nuclei count: measured here: cell number, toxicity.
Test [4] deals with Voltage-gated potassium channel subunit beta-2 (Rattus norvegicus) (UniProt P62483). Kind of test: inhibitors of rat Kvbeta2 reductase activity – biochemical, NADPH fluorescence, primary screen (AID 622;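 active means fluorescence slope higher than the sample average by over 3 SD, cut at about -0.22 in these data, passing the limit was not always enough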;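 further: slope of raw intensity against log time taken from 70 to 1610 s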). The note with it: recombinant KvBeta, 4-cyanobenzaldehyde reduction, at 10 µM, stronger effect = higher value.
Sequence of Voltage-gated potassium channel subunit beta-2 (Rattus norvegicus) (P62483 whole entry, looked up): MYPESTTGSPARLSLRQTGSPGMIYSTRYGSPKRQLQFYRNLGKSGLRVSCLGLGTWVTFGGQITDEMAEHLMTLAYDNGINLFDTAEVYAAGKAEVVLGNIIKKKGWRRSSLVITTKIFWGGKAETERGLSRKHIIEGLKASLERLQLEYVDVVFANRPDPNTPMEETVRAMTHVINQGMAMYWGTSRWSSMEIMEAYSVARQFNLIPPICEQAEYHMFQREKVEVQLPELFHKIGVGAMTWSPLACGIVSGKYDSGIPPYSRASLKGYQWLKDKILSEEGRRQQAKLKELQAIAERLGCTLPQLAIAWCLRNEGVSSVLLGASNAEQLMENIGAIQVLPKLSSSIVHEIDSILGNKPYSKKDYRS
Test [5] has the same target. Kind of test: enhancers of rat Kvbeta2 NADPH turnover – biochemical, NADPH fluorescence, primary screen (AID 623;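 active means NADPH fluorescence slope more negative than the mean of all samples by about 3 SD, 99.7% confidence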;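 further: fluorescence intensity change per second fitted from 20 to 320 s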). To be noted: Recombinant KvBeta, NADPH fluorescence decrease slope, 10 min; at 10 µM; stronger effect = lower value.
Test [6] deals with Alpha-2C adrenergic receptor (Homo sapiens) (UniProt P18825). Description: compounds altering alpha2C-coupled GIRK flux – cell-based, HEK293 alpha2C/GIRK1/2, thallium flux, primary screen (AID 624;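 active means fluorescence slope after compound addition differing from the mean of all screened samples at 99.7% confidence, in either direction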;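 further: slope of fluorescence ratio to pre-addition baseline per second over 15 to 24 s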). The note with it: thallium flux BTC fluorescence, at 10 µM, actives lie on both sides.
Sequence of Alpha-2C adrenergic receptor (Homo sapiens) (P18825 whole entry, looked up): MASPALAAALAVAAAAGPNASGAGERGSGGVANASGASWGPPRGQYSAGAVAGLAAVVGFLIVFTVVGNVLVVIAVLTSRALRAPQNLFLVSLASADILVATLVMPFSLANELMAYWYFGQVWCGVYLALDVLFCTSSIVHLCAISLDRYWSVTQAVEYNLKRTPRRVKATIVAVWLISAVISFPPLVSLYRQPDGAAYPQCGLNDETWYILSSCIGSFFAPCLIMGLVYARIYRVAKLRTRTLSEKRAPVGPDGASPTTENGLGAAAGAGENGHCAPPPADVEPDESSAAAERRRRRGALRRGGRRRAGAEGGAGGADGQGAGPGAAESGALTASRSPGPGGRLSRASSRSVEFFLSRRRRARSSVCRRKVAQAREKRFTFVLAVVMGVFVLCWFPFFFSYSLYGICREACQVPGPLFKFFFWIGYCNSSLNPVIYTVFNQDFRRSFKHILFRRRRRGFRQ
Test [7] in a line: blockers of RIG-like receptor reporter activation – cell-based, Sendai virus stimulus, luciferase, 10K MLSCN set, TLR/RLR signaling modifier project, primary screen (AID 602276;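 active means inhibition at or above 50% at 10 µM; inactive means inhibition below 50%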;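 further: firefly luciferase from ISG56 promoter only with Renilla not read in this screen; 0% = Sendai virus plus DMSO and 100% = medium plus DMSO without virus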). The note with it: HEK293 RL24 IRF3 luciferase reporter, at 10 µM, stronger effect = higher value. A general note: Reporter assays use an easily measured gene product as a stand-in for the process of interest.
Test [8] is described as follows: TLR3 IRF3 reporter activation blockers – cell-based, poly I:C stimulus, luciferase, 10K MLSCN set, primary screen (AID 602277;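 active means inhibition of the reporter signal at or above 50%; inactive means inhibition below 50%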). The note with it: HEK293-TLR3 RL24 IRF3 luciferase reporter, at 10 µM, stronger effect = higher value.

On to `Cn1c(=O)[nH]c(=O)c2c1nc(Br)n2Cc1ccccc1F`, for which, in test [1], the cell count turned out to be 668. In addition, the inhibition in test [1] is 8.8% (inactive); in test [3], 4.9% (inactive); in test [7], 9.21% (inactive); in test [8], 12.8% (inactive). Also, the inhibition of aggregation in test [2] was 19.4% (inactive). For the same compound, the nuclei count was found to be 68.3% in test [2] and 106% in test [3]. The fluorescence slope in test [4] is -0.467 (inactive). For the same compound, in test [5], the NADPH fluorescence slope was -3.7e-05 (inactive). In addition, the slope in test [6] was 0.00509 (inactive).
Take `CCOc1ccc(N(CC(=O)NCc2ccco2)S(=O)(=O)c2ccc(OC)c(OC)c2)cc1`: the cell count in test [1] worked out at 429. Further, the inhibition in test [1] was 3.5% (inactive); in test [3], -45.5% (inactive); in test [7], 3.08% (inactive); in test [8] it was 30.5% (inactive). In test [2], the inhibition of aggregation was -2.6% (inactive). In addition, the nuclei count in test [2] and in test [3] was 110% in each case. Also, in test [4], the fluorescence slope was -0.409 (inactive). Moreover, in test [5], the NADPH fluorescence slope was 4.2e-05 (inactive). Moreover, the slope in test [6] was 0.0072 (inactive).
Regarding `COc1cccc(-c2noc(-c3cccs3)n2)c1`, the cell count in test [1] was determined as 390. For the same compound, the inhibition in test [1] was -0.7% (inactive); in test [3] it was -29.5% (inactive); in test [7], 6.14% (inactive); in test [8], -8.84% (inactive). For the same compound, the inhibition of aggregation in test [2] was 11.7% (inactive). The figures for the nuclei count in test [2] and in test [3] were 110% and 131%, respectively. The fluorescence slope in test [4] was -0.619 (inactive). In addition, the NADPH fluorescence slope in test [5] is 2.2e-06 (inactive). In addition, the slope in test [6] was 0.00482 (inactive).
Take `Cc1nc2ccc(S(=O)(=O)NCC(=O)N(C)Cc3ccco3)cc2s1`: in test [1], the cell count was found to be 355. Also, the inhibition is 5.2% (inactive) in test [1], -12.8% (inactive) in test [3], 14.7% (inactive) in test [7] and 14.5% (inactive) in test [8]. Also, in test [2], the inhibition of aggregation was -6.5% (inactive). Further, the nuclei count in test [2] was determined as 95.6%; in test [3], 101%. In test [4], the fluorescence slope was -0.503 (inactive). Besides, the NADPH fluorescence slope in test [5] is -1.2e-05 (inactive). Moreover, the slope in test [6] is 0.00704 (inactive).
With `COc1cc(Br)cc(/C=N/c2ncn[nH]2)c1O`, in test [1], the cell count was 376. For the same compound, the inhibition in test [1] is -8.7% (inactive); in test [3] it was -35% (inactive); in test [7], 12.8% (inactive); in test [8] it was 24.8% (inactive). In addition, in test [2], the inhibition of aggregation is -2.5% (inactive). Moreover, the results for the nuclei count in test [2] and in test [3] were 101% and 117%, respectively. Besides, the fluorescence slope in test [4] is -0.467 (inactive). Further, in test [5], the NADPH fluorescence slope was 7.7e-05 (inactive). Further, the slope in test [6] is 0.00616 (inactive).
Turning to `O=C(NCCC1=CCCCC1)c1cc2c(s1)CS(=O)(=O)C2`, in test [1], the cell count came to 610. Also, the inhibition in test [1] was 6% (inactive); in test [3] it was 31% (inactive); in test [7], -7.34% (inactive); in test [8], -9.88% (inactive). In addition, the inhibition of aggregation in test [2] is -19.3% (inactive). The nuclei count in test [2] stood at 102%; in test [3], 94.9%. The fluorescence slope in test [4] is -0.433 (inactive). The NADPH fluorescence slope in test [5] is -0.000138 (inactive). Moreover, the slope in test [6] is 0.00559 (inactive).
Regarding `COC(=O)Cc1cc(=O)[nH]c(Nc2nc3ccccc3o2)n1`, the cell count in test [1] is 354. Also, the inhibition in test [1] is -1.4% (inactive); in test [3], -125% (inactive); in test [7], -2.52% (inactive); in test [8] it was -64.7% (inactive). For the same compound, the inhibition of aggregation in test [2] is -11.1% (inactive). Moreover, the figures for the nuclei count in test [2] and in test [3] were 108% and 112%, respectively. Moreover, the fluorescence slope in test [4] was -0.268 (inactive). Besides, the NADPH fluorescence slope in test [5] is -3.1e-06 (inactive). Besides, in test [6], the slope was 0.00603 (inactive).
Turning to `COc1ccc(N2CCN(C(c3ccccc3)c3sc4nc(C)nn4c3O)CC2)cc1` (stereo not drawn), the cell count in test [1] is 694. The inhibition in test [1] was -12.9% (inactive); in test [3] it was -21.7% (inactive); in test [7], 8.1% (inactive); in test [8], 11.1% (inactive). In addition, the inhibition of aggregation in test [2] was -0.9% (inactive). Moreover, the nuclei count worked out at 112% in test [2] and 96.4% in test [3]. Moreover, the fluorescence slope in test [4] was -0.452 (inactive). Besides, in test [5], the NADPH fluorescence slope is -4.8e-05 (inactive). In addition, in test [6], the slope was 0.00526 (inactive).
On to `CC(=O)Nc1c(O)nc(SCC(=O)Nc2nnc(CC(C)C)s2)[nH]c1=O`, for which the cell count in test [1] was found to be 780. The inhibition in test [1] was -3.3% (inactive); in test [3], -41% (inactive); in test [7], -9.44% (inactive); in test [8], -13.3% (inactive). The inhibition of aggregation in test [2] was 0% (inactive). Moreover, the nuclei count came to 114% in test [2] and 104% in test [3]. Also, the fluorescence slope in test [4] is -0.541 (inactive). In addition, the NADPH fluorescence slope in test [5] is 1.8e-05 (inactive). Further, the slope in test [6] was 0.00412 (inactive).
With `Cc1ccc2nc(-c3ccc4c(c3)OCCO4)cc(C(=O)O)c2c1`, the cell count in test [1] amounted to 337. The inhibition in test [1] was -10.3% (inactive); in test [3] it was 30.4% (inactive); in test [7] it was -13.7% (inactive); in test [8], 98.1% (active). In test [2], the inhibition of aggregation is -4.5% (inactive). Moreover, the nuclei count is 111% in test [2] and 89.9% in test [3]. The fluorescence slope in test [4] is -0.299 (inactive). In addition, the NADPH fluorescence slope in test [5] is -4e-05 (inactive). Further, the slope in test [6] was 0.00454 (inactive).
Consider `Cc1cnc(C(=O)OCC(=O)Nc2ccc(Cl)cc2Cl)cn1`, for which, in test [1], the cell count came out at 738. Also, the inhibition in test [1] was 8.7% (inactive); in test [3] it was -37% (inactive); in test [7], 10.9% (inactive); in test [8], 14.7% (inactive). Besides, the inhibition of aggregation in test [2] is -16.9% (inactive). Also, the nuclei count in test [2] was found to be 119%; in test [3], 94.9%. For the same compound, the fluorescence slope in test [4] was -0.51 (inactive). Also, in test [5], the NADPH fluorescence slope is -5.1e-05 (inactive). Besides, the slope in test [6] was 0.00552 (inactive).
As to `Cc1cc(C)n2nc[n+](C)c2n1`, the cell count in test [1] worked out at 685. In addition, the inhibition in test [1] is -12.9% (inactive); in test [3], -17.6% (inactive); in test [7] it was -6.03% (inactive); in test [8] it was -6.5% (inactive). Besides, the inhibition of aggregation in test [2] was -10% (inactive). Further, the nuclei count in test [2] was 103%; in test [3] it was 120%. Further, the fluorescence slope in test [4] is -0.537 (inactive). Further, the NADPH fluorescence slope in test [5] is 3.6e-05 (inactive). Besides, the slope in test [6] was 0.0066 (inactive).
On to `CCOc1cc(NC(=O)c2ccco2)c(OCC)cc1NC(=O)CCc1ccc(OC)cc1`, for which the cell count in test [1] is 630. Moreover, the inhibition in test [1] is -0.7% (inactive); in test [3], 23.6% (inactive); in test [7] it was -0.546% (inactive); in test [8], -4.67% (inactive). In addition, the inhibition of aggregation in test [2] is -13.7% (inactive). Also, the nuclei count in test [2] came to 109%; in test [3], 102%. Further, the fluorescence slope in test [4] is -0.513 (inactive). In test [5], the NADPH fluorescence slope was -6.7e-06 (inactive). The slope in test [6] is 0.00426 (inactive).

By inhibition is commonly meant the relative decrease from the control value, in per cent.
